Laboratory results reported in PubChem BioAssay (EPA / NIEHS).
Activity calls are given as the source filed them. Rule for the calls: active = hit-call score of the fitted dose curve at least 0.9, where 1 is the maximum; inactive = score below 0.9.

Legend:
[1] = ATG_M_32_CIS: Attagene CIS-FACTORIAL HepG2 Assay for M32 Transcription Factor (Internal Marker) (AID 2282949); conditions: HepG2 Attagene cis-factorial M32 reporter, mRNA; actives raise or lower the signal;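 note: background control marker of the multiplexed CIS panel rather than a real target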
Outline: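 HepG2 transfectants (cis-regulated reporter transcription units) dosed 24 h. Reporter mRNA by RT-PCR plus CE, analysed as gain or loss relative to DMSO.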

[2] = ATG_M_06_CIS: Attagene CIS-FACTORIAL HepG2 Assay for M06 Transcription Factor (Internal Marker) (AID 2282950); conditions: HepG2 Attagene CIS-FACTORIAL M06 internal marker reporter; actives raise or lower the signal
Outline: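 Steps: transfect HepG2 with multiplexed cis-element reporter constructs; dose chemical 24 h; extract RNA with DNase treatment; reverse-transcribe, PCR-amplify, 6-FAM label, HpaI digest; separate fragments by capillary electrophoresis. Activity fitted both directions versus DMSO.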

[3] = biological target: Hypoxia-inducible factor 1-alpha (Homo sapiens) (UniProt Q16665); assay: ATG_HIF1a_CIS: Attagene CIS-FACTORIAL HepG2 Assay for human Hypoxia Inducible Factor 1 (HIF1A) (AID 2282951); conditions: HepG2 Attagene cis-factorial HIF1a reporter transcription; actives raise or lower the signal
Outline: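 Activity is fitted in both directions relative to DMSO. Reporter transcripts are read by RT-PCR, fluorescent primer extension and capillary electrophoresis after 24 h chemical treatment. The cells are HepG2 carrying transiently transfected cis-element-driven reporter units responding to endogenous factors.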

[4] = biological target: Hepatocyte nuclear factor 6 (Homo sapiens) (UniProt Q9UBC0); assay: ATG_HNF6_CIS: Attagene CIS-FACTORIAL HepG2 Assay for human Hepatocyte Nuclear Factor 6 (HNF6) (AID 2282952); conditions: HepG2 Attagene cis-factorial HNF6 reporter transcription; actives raise or lower the signal
Outline: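 First, HepG2 cells were transfected with the multiplexed cis reporter library and dosed with chemical for 24 h. Next, RNA was reverse-transcribed, PCR-amplified and fluorescently labelled. Finally, HpaI-digested fragments were read by capillary electrophoresis.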

[5] = biological target: Heat shock factor protein 1 (Homo sapiens) (UniProt Q00613); assay: ATG_HSE_CIS: Attagene CIS-FACTORIAL HepG2 Assay for human Heat Shock Transcription Factor 1 (HSE) (AID 2282953); conditions: HepG2 HSE cis-reporter, Attagene RNA transcription; actives raise or lower the signal
Outline: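 Cells were transfected with cis-element-driven reporter constructs, dosed for 24 h, then total RNA was reverse-transcribed and reporter cDNA amplified, FAM-labelled and digested with HpaI. Fragments were resolved by capillary electrophoresis; gain or loss was fitted against DMSO.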

[6] = ATG_MRE_CIS: Attagene CIS-FACTORIAL HepG2 Assay for human Metal Responsive Element (MRE) (AID 2282954); conditions: HepG2 MRE cis-reporter transcription, Attagene multiplex; actives raise or lower the signal
Outline: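 Measured here is mRNA induction from an MRE cis-element reporter in HepG2 after 24 h, quantified by fluorescence of labelled RT-PCR products on capillary electrophoresis; gain- and loss-of-signal fits use DMSO as baseline.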

[7] = ATG_PBREM_CIS: Attagene CIS-FACTORIAL HepG2 Assay for human Phenobarbital-responsive Enhancer Module (PBREM) (AID 2282955); conditions: HepG2 PBREM cis-reporter, Attagene multiplexed transcription; actives raise or lower the signal
Outline: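 Endogenous transcription factor activity was read from reporter transcripts in transiently transfected human HepG2 liver cells after 24 h dosing. RT-PCR products were fluorescently labelled, HpaI-cut and sized by capillary electrophoresis; activity fitted bidirectionally against DMSO baseline.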

[8] = biological target: Paired box protein Pax-6 (Homo sapiens) (UniProt P26367); assay: ATG_Pax6_CIS: Attagene CIS-FACTORIAL HepG2 Assay for human Paired Box 6 (PAX6) (AID 2282956); conditions: HepG2 CIS-FACTORIAL PAX6 reporter transcription, RNA readout; actives raise or lower the signal
Outline: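 DMSO-referenced bidirectional fits of reporter mRNA fluorescence; HepG2 with transient cis-promoter MRTUs, 24 h post-dose, RT-PCR plus capillary electrophoresis detection.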

[9] = ATG_PXRE_CIS: Attagene CIS-FACTORIAL HepG2 Assay for human Pregnane X Receptor Element (PXRE) (AID 2282957); conditions: HepG2 Attagene CIS-FACTORIAL PXRE reporter, mRNA; actives raise or lower the signal
Outline: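 After a 24 h chemical incubation, total RNA from transfected HepG2 cells was reverse-transcribed and reporter cDNA amplified, FAM-labeled, HpaI-digested and sized by capillary electrophoresis. DMSO served as baseline for bidirectional curve fitting.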

[10] = ATG_PPRE_CIS: Attagene CIS-FACTORIAL HepG2 Assay for human Peroxisome Proliferator-activated Response Element (PPRE) (AID 2282958); conditions: HepG2 PPRE cis-element reporter, Attagene transcription factor profiling; actives raise or lower the signal
Outline: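 Endogenous PPRE-driven transcription is measured in HepG2 cells carrying transfected multi-reporter constructs. Reporter transcripts are quantified by RT-PCR, HpaI digestion and capillary electrophoresis 24 h after dosing. DMSO baseline, bidirectional fit.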

[11] = ATG_RORE_CIS: Attagene CIS-FACTORIAL HepG2 Assay for human RAR-related Orphan Receptor Element (RORE) (AID 2282959); conditions: HepG2 Attagene cis-factorial RORE reporter, mRNA; actives raise or lower the signal
Outline: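 RORE reporter transcripts reflecting endogenous factor activity were read after 24 h compound exposure of transfected HepG2 cells, using reverse transcription, PCR, fluorescent labelling and capillary electrophoresis sizing. Gain or loss fitted against DMSO.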

[12] = ATG_Sox_CIS: Attagene CIS-FACTORIAL HepG2 Assay for human SRY-box transcription factor (SOX) (AID 2282960); conditions: HepG2 Attagene cis-factorial SOX reporter, mRNA; actives raise or lower the signal
Outline: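 Reporter transcripts, measured by RT-PCR and capillary electrophoresis of labelled fragments, report endogenous SOX transcription factor activity. Transiently transfected human HepG2 cells receive chemical for 24 h; changes in either direction are fitted relative to DMSO.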

[13] = biological target: Transcription factor Sp1 (Homo sapiens) (UniProt P08047); assay: ATG_Sp1_CIS: Attagene CIS-FACTORIAL HepG2 Assay for human Specificity Protein 1 (Sp1) (AID 2282961); conditions: HepG2 Sp1 cis-reporter transcription, actives raise or lower the signal
Outline: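 Read-out is reporter transcript level, measured by RT-PCR and fluorescent capillary electrophoresis after 24 h chemical treatment. System: transiently transfected HepG2 cells reporting endogenous transcription factor activity; gain or loss fitted against DMSO baseline.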

[14] = ATG_SREBP_CIS: Attagene CIS-FACTORIAL HepG2 Assay for human Sterol Regulatory Element Binding (SREBP) (AID 2282962); conditions: HepG2 Attagene cis-factorial SREBP reporter, mRNA; actives raise or lower the signal
Outline: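 In this cis-format assay, HepG2 liver cells express reporters controlled by promoter elements responsive to native transcription factors. Exposure lasts 24 h; reporter mRNA fluorescence from capillary electrophoresis gives the signal, fitted bidirectionally against DMSO.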

[15] = biological target: Signal transducer and activator of transcription 3 (Homo sapiens) (UniProt P40763); assay: ATG_STAT3_CIS: Attagene CIS-FACTORIAL HepG2 Assay for human Signal Transducer and Activator of Transcription 3 (STAT3) (AID 2282963); conditions: HepG2, Attagene cis-factorial STAT3 reporter transcription; actives raise or lower the signal
Outline: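 Fluorescence intensity of 6-FAM-labelled reporter fragments, separated by capillary electrophoresis after RT-PCR, gave the signal. Cells were HepG2 transfected with cis-element reporter units and treated 24 h; fitting was bidirectional relative to DMSO.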

[16] = ATG_TA_CIS: Attagene CIS-FACTORIAL HepG2 Assay for human TA Basal Promoter (AID 2282964); conditions: HepG2 Attagene CIS-factorial TA basal promoter reporter; actives raise or lower the signal
Outline: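 Steps: transfect HepG2 with MRTUs; dose 24 h; isolate RNA, DNase-treat, reverse-transcribe; PCR and FAM-label reporter cDNA; digest with HpaI 2h at 37 C; run capillary electrophoresis. Activity fitted both directions against DMSO.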

[17] = ATG_TCF_b_cat_CIS: Attagene CIS-FACTORIAL HepG2 Assay for human T-Cell-Factor with beta-catenin (TCF/b-cat) (AID 2282965); conditions: HepG2 TCF/beta-catenin cis-reporter transcription, actives raise or lower the signal
Outline: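 Cells of the HepG2 line carry transiently transfected reporter units whose promoters respond to endogenous factors. Twenty-four hours post-dosing, reporter mRNA induction is measured by fluorescent RT-PCR and capillary electrophoresis, with DMSO as baseline.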

[18] = ATG_TAL_CIS: Attagene CIS-FACTORIAL HepG2 Assay for human TAL Basal Promoter (AID 2282966); conditions: HepG2 Attagene cis-factorial TAL promoter reporter; actives raise or lower the signal;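 note: background control endpoint measuring basal TAL promoter reporter mRNA not a specific factor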
Outline: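 Basal-promoter background-control endpoint from a multiplexed HepG2 reporter panel. Cells were exposed 24 h, then reporter mRNA was read by RT-PCR/CE fluorescence and fitted in both directions relative to DMSO.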

[19] = ATG_TGFb_CIS: Attagene CIS-FACTORIAL HepG2 Assay for human Transforming Growth Factor (TGF) (AID 2282967); conditions: HepG2 Attagene CIS TGFb reporter, mRNA transcription; actives raise or lower the signal
Outline: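 Cells were dosed for 24 hours, after which total RNA was reverse-transcribed and reporter sequences amplified, labeled and sized by capillary electrophoresis. Activity was fitted in both directions against DMSO.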

[20] = ATG_VDRE_CIS: Attagene CIS-FACTORIAL HepG2 Assay for human Vitamin D Receptor Element (VDRE) (AID 2282968); conditions: HepG2 VDRE cis-reporter transcription, actives raise or lower the signal
Outline: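 Compounds were applied for 24 h to HepG2 cells transfected with promoter-regulated reporter units. Total RNA was reverse-transcribed, and reporter amplicons were fluorescently labelled and sized by capillary electrophoresis.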

Measured: outcome

Sequence of Hypoxia-inducible factor 1-alpha (Homo sapiens) (Q16665 whole entry, looked up): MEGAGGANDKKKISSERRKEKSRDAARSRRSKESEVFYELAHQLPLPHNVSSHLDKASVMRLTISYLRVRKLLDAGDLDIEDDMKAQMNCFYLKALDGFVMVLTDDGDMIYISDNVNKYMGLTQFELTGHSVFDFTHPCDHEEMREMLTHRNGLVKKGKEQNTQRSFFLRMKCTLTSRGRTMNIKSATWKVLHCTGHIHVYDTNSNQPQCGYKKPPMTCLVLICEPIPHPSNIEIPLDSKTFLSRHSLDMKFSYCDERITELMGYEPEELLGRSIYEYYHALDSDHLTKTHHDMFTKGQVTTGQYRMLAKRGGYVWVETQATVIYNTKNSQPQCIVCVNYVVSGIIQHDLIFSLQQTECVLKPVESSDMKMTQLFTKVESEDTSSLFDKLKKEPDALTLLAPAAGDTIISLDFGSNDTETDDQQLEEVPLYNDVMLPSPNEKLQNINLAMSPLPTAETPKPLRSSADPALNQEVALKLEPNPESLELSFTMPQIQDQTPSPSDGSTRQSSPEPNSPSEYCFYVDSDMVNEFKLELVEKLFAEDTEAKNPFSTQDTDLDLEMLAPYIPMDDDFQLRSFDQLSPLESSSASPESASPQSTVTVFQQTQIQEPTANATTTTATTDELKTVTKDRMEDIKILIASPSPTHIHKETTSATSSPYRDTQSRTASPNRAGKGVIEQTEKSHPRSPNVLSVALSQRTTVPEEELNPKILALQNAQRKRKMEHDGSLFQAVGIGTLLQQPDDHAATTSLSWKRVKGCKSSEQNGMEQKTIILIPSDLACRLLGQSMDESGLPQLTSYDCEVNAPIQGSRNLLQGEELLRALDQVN
Sequence of Heat shock factor protein 1 (Homo sapiens) (Q00613 whole entry, looked up, the tested form may be a part): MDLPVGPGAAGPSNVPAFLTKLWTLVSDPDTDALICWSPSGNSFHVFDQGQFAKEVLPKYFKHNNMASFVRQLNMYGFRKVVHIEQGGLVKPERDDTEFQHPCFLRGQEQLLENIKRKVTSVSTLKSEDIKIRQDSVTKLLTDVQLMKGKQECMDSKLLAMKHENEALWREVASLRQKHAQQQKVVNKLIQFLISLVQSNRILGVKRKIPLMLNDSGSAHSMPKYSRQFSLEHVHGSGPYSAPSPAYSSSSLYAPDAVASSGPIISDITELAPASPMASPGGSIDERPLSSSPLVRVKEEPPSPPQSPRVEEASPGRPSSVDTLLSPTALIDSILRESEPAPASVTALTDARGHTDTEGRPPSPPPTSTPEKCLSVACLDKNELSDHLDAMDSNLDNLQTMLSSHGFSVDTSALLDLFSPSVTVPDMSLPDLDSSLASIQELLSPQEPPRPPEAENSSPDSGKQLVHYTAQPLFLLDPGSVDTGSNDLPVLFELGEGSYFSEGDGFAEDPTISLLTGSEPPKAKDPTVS
Sequence of Paired box protein Pax-6 (Homo sapiens) (P26367 whole entry, looked up): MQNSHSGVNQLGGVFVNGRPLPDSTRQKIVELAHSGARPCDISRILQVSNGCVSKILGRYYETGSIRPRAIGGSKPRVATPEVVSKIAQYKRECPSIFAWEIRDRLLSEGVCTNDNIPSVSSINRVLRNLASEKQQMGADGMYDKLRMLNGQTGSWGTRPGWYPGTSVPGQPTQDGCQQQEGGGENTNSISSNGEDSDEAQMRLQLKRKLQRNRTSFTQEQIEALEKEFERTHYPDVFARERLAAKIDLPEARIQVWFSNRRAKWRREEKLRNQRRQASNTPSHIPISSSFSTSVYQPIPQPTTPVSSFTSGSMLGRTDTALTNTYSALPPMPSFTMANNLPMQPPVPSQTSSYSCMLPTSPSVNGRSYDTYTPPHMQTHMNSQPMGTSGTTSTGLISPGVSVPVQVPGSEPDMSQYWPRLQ
Sequence of Signal transducer and activator of transcription 3 (Homo sapiens) (P40763 whole entry, looked up, the tested form may be a part): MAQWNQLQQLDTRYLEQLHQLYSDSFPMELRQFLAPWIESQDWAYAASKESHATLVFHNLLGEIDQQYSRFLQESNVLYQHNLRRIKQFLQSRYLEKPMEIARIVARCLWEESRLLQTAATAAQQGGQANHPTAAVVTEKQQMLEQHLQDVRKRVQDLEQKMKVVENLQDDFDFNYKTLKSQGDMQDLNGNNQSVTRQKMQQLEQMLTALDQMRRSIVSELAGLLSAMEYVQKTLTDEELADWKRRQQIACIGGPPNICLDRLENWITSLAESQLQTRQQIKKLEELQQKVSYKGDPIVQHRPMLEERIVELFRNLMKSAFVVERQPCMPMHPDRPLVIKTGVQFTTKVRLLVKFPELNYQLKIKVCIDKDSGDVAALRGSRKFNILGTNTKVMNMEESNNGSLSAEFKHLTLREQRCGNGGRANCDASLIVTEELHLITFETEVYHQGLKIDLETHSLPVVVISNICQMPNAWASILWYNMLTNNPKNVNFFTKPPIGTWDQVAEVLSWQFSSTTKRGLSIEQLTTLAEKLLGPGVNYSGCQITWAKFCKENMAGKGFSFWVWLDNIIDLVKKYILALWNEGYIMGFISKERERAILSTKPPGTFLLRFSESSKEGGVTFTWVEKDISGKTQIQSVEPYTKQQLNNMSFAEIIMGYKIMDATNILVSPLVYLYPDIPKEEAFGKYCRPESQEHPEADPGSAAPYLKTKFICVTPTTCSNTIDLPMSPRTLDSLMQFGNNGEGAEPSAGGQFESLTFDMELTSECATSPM
Sequence of Transcription factor Sp1 (Homo sapiens) (P08047 whole entry, looked up): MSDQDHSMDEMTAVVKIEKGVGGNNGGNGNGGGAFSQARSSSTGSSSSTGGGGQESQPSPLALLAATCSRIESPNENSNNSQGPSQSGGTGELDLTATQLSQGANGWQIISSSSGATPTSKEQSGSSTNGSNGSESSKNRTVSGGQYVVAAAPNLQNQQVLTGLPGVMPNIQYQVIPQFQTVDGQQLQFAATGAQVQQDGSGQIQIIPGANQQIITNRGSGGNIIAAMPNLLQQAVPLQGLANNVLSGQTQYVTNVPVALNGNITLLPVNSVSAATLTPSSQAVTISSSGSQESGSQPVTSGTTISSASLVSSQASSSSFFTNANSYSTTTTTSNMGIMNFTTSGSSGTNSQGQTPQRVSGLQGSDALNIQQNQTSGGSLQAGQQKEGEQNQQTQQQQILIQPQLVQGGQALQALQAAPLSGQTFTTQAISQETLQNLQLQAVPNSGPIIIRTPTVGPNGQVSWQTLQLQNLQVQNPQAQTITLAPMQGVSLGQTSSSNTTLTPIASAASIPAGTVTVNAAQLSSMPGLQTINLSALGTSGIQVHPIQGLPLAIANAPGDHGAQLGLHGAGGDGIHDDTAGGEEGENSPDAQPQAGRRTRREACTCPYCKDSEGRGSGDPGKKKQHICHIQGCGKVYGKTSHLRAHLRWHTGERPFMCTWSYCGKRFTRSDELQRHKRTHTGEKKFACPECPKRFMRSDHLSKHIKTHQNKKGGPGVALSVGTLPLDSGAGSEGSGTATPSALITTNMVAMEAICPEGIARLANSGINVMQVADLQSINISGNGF
Sequence of Hepatocyte nuclear factor 6 (Homo sapiens) (Q9UBC0 whole entry, looked up, the tested form may be a part): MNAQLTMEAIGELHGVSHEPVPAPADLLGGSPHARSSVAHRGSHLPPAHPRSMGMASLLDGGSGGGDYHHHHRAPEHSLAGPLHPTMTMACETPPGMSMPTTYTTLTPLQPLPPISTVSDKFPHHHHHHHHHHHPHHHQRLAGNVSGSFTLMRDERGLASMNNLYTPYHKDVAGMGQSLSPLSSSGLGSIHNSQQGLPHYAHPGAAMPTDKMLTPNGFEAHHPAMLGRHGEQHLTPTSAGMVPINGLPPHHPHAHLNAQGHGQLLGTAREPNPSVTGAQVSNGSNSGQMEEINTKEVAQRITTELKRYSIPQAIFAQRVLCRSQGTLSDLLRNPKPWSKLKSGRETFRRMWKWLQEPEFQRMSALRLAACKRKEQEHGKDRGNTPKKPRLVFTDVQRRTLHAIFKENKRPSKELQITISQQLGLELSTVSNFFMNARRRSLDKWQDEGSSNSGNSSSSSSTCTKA

c1cc[nH]c1
inactive: all assays above

CCCCCCCCCCCCCCCC(=O)OC
inactive: all assays above

COc1ccc(C#N)cc1
inactive: all assays above
